Test results taken from PubChem BioAssay AID624162 (National Center for Advancing Translational Sciences (NCATS), 2012).
The list shows a part of the results. Results filed as inconclusive are left out. Unmarked numbers belong to inactive results. Calls come from the whole dose curve; as a rule, active = well fitted inhibition curve with a large enough effect; inconclusive = small, poorly fitted or top-dose-only effect; inactive = no such curve, though single readings can be large or run the other way.

The compounds below were run against Histone-lysine N-methyltransferase 2A (Homo sapiens) (UniProt Q03164) (assay: qHTS Fluorescence Polarization (FP) Assay for Inhibitors of MLL CXXC domain - DNA interaction: HTRF Assay). Conditions: MLL CXXC-DNA binding, biochemical; series mostly up to 172 µM; activity change, negative = inhibition: at the top concentration.
Sequence of Histone-lysine N-methyltransferase 2A (Homo sapiens) (Q03164 whole entry, looked up, the tested form may be a part): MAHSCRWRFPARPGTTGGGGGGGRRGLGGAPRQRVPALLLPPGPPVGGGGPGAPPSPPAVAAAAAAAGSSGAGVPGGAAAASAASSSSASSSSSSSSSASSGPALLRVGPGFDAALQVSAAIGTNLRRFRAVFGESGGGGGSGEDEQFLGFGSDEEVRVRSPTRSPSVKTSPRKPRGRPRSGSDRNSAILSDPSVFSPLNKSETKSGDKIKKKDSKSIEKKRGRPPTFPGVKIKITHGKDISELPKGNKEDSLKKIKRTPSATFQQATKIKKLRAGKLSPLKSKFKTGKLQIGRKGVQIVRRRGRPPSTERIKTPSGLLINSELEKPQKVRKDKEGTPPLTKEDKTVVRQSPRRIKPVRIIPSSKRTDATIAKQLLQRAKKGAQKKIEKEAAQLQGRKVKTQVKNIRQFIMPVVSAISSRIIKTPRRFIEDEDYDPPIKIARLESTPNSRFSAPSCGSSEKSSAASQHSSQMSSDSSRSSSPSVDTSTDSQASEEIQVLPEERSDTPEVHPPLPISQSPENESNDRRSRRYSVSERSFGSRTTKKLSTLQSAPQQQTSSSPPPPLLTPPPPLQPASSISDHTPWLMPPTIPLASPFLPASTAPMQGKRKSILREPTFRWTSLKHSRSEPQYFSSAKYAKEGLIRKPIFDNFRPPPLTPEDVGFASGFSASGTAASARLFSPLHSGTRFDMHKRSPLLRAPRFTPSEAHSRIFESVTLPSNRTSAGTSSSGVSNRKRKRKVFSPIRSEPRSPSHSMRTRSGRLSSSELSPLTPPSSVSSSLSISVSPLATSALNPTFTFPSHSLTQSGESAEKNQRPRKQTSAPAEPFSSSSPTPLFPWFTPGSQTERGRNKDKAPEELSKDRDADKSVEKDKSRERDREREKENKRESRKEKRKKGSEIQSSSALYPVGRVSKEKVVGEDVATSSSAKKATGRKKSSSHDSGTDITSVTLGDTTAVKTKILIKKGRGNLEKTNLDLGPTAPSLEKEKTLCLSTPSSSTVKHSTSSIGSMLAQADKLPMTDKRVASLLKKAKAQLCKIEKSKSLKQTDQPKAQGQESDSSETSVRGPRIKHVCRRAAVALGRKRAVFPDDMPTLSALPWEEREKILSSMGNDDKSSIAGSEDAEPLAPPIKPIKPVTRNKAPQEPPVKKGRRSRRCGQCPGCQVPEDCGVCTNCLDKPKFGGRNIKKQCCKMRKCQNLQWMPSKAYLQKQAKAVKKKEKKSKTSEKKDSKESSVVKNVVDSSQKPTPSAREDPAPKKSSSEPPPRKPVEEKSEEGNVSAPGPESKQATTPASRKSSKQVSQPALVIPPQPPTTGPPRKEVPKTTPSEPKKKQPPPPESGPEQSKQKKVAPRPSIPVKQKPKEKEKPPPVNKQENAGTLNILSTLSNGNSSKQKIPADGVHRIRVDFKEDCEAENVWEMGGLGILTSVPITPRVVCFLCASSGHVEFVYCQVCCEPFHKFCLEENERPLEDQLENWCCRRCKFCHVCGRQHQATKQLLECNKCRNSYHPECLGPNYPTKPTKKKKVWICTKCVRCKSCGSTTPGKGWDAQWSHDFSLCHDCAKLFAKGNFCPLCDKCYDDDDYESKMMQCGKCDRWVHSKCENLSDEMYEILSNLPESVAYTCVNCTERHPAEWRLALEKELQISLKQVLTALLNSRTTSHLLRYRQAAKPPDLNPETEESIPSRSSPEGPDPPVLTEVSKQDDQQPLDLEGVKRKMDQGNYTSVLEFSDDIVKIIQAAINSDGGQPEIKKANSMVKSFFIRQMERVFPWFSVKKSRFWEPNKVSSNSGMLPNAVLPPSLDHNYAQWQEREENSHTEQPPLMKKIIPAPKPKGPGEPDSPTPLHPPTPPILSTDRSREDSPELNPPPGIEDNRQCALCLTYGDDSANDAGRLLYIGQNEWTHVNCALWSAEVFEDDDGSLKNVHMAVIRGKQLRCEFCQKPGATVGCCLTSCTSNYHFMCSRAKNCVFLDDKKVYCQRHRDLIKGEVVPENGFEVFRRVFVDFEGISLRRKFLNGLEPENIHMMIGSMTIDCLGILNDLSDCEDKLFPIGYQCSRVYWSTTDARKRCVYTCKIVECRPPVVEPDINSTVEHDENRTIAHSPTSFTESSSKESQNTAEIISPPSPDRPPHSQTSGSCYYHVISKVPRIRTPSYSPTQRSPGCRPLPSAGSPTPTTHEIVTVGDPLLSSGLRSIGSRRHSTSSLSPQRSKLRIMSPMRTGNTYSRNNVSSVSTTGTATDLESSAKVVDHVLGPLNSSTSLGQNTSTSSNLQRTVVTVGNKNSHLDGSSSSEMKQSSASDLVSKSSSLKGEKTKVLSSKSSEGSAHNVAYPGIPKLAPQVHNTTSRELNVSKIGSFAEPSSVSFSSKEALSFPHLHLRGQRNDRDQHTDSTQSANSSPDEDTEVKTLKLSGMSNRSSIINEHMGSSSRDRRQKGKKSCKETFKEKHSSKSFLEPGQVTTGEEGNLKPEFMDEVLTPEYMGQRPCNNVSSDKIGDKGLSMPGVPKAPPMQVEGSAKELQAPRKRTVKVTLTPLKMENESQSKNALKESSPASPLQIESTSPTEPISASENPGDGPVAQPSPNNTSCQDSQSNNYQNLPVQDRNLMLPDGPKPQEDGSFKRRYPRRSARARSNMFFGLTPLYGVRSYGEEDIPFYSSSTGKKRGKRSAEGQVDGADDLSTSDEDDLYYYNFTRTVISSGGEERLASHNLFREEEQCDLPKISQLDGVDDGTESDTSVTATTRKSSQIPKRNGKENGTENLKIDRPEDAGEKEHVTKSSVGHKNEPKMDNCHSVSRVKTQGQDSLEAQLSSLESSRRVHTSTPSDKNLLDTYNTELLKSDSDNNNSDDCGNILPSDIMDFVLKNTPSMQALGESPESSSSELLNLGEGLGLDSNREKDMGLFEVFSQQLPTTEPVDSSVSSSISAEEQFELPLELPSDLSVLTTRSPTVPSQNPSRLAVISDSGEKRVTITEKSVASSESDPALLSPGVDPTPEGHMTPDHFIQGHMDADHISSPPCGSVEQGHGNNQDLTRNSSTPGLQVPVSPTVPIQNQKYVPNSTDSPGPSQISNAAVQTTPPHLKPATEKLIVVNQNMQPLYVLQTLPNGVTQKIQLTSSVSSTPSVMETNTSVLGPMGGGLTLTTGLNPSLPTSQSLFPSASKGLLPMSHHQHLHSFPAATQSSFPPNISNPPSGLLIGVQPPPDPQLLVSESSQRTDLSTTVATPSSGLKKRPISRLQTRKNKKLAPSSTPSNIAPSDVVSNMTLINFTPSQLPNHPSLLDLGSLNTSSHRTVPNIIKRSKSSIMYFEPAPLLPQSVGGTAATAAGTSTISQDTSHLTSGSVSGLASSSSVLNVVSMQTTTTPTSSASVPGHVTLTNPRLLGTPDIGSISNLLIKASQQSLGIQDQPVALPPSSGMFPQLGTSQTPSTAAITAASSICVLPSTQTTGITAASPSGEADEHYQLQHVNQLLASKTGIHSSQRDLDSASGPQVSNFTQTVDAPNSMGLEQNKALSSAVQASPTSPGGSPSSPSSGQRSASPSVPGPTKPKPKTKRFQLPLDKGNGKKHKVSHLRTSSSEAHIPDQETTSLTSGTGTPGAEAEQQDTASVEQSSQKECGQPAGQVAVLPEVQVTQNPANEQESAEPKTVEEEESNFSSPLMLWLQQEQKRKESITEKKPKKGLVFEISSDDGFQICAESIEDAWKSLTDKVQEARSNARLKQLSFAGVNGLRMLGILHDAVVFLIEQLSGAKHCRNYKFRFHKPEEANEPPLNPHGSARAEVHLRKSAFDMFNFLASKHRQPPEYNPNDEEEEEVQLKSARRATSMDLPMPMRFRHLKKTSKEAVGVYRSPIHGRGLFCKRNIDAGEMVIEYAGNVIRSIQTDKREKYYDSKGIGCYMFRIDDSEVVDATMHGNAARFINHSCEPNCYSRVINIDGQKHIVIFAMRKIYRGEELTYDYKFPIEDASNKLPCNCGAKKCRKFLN
Excerpt: The MLL (Mixed Lineage Luekemia) gene is involved in chromosomal translocation that results in either acute lymphoid leukemia (ALL) or acute myeloid leukemia (AML). Chromasomal translocation of MLL gene is responsible for the fusion of N-terminal MLL to more than 60 different partner genes in frame. Many of the MLL partner genes contain transcription activation domains or function as transcriptional activators. Despite the heterogeneity of fusion partners, the N-terminus of MLL fusion proteins always consists of the N-terminal menin binding motif and the CXXC domain. The MLL-CXXC domain specifically recognizes unmethylated CpG sequences of the HOX-A gene. Disruption of the MLL-CXXC and HOX-A gene interaction leads to down regulation of HOX-A gene expression and may potentially reverse leukemogenesis. We have miniaturized and optimized an in-vitro assay to screen for inhibitors of the MLL-CXXC domain and HOX-A DNA interaction, which could have utility in MLL fusion leukemias.
This is a hit validation assay that tests this hits identified in the primary screen in this secondary screen, using an HTRF a read-out.
NIH Molecular Libraries Probe Production Network [MLPCN]
NIH Chemical Genomics Center [NCGC]
PI Name: John Bushweller, University of Virgina
One microliter of 7microM GST-MLL-CXXC solution prepared in assay buffer (50 mM TRIS-HCl pH 7.5, 50 mM NaCl, 1 mM DTT, 0.05% BSA) was dispesed into a 1536 well plate. Compound solution and unlabeled HOX-A9 was tranferred into the assay plate using the Kalypsys 1536-pin tool and incubated at room temperature for 5 min. One microL of 50nM Biotinylated-HOX-A9 solution prepared in assay buffer was dispensed into the assay plate; centrifuge for 30 seconds at 1000 RPM; and incubated for 30 min at room temperature. Next, 3 microL/well detection reagent mixture of 2.8 nM Eu3+-Cryptate-anti-GST-AB and 100 nM Streptavidin linked XL665 (Cisbio, MA) was added. RT-FRET read was taken after 60min of room temp incubation using the PerkinElmer Envision plate reader equipped with Eu3+ HTRF optimized filter set; EX 337nm / EM […].
% is set by controls: 0 for no effect and ±100 for the full control effect.
Note: nearly all actives have a fitted effect of over 80% in size.

Going from `O=C1NN(c2ccccc2)C(=O)/C1=C/c1ccc(-c2cccc(C(=O)O)c2)o1` to `COc1cc(/C=C2/C(=O)NN(c3ccc(F)cc3)C2=O)cc([N+](=O)[O-])c1O`, the “activity change, negative = inhibition” value rises from 7.82% to 84.9%.

First: COc1ccc(-c2onc3ccc(C(C)=O)cc23)cc1
Second: COc1ccc(S(=O)(=O)/N=C2\C=C(NS(=O)(=O)c3ccccc3)C(=O)c3ccccc32)cc1
The “activity change, negative = inhibition” value of the first is lower: 6.05% for the first, 74.8% for the second.
